According to PubChem BioAssay AID504339 (National Center for Advancing Translational Sciences (NCATS), 2011):
Among all 390,000 compounds or so, about 17,000 (4.4%) were called active. Not shown: some 8% with an inconclusive outcome. The call rests on the fitted dose curve; in most records, active means well fitted inhibition curve with a large enough effect; inconclusive means small, poorly fitted or top-dose-only effect; inactive means no such curve, though single readings can be large or run the other way. The list comes from a sample in which actives are over-represented; it also holds similar structures and randomly drawn compounds. Entries that show only a call come without a potency.

target: Lysine-specific demethylase 4A (Homo sapiens) (UniProt O75164); test: qHTS Assay for Inhibitors of JMJD2A-Tudor Domain; settings: AlphaScreen JMJD2A-Tudor / H3K4me3 peptide binding; series mostly up to 114 µM; further: nearly all actives have a fitted effect of over 50% in size
Potency means the concentration at half of the fitted maximal effect.

Sequence of Lysine-specific demethylase 4A (Homo sapiens) (O75164 whole entry, looked up, the tested form may be a part): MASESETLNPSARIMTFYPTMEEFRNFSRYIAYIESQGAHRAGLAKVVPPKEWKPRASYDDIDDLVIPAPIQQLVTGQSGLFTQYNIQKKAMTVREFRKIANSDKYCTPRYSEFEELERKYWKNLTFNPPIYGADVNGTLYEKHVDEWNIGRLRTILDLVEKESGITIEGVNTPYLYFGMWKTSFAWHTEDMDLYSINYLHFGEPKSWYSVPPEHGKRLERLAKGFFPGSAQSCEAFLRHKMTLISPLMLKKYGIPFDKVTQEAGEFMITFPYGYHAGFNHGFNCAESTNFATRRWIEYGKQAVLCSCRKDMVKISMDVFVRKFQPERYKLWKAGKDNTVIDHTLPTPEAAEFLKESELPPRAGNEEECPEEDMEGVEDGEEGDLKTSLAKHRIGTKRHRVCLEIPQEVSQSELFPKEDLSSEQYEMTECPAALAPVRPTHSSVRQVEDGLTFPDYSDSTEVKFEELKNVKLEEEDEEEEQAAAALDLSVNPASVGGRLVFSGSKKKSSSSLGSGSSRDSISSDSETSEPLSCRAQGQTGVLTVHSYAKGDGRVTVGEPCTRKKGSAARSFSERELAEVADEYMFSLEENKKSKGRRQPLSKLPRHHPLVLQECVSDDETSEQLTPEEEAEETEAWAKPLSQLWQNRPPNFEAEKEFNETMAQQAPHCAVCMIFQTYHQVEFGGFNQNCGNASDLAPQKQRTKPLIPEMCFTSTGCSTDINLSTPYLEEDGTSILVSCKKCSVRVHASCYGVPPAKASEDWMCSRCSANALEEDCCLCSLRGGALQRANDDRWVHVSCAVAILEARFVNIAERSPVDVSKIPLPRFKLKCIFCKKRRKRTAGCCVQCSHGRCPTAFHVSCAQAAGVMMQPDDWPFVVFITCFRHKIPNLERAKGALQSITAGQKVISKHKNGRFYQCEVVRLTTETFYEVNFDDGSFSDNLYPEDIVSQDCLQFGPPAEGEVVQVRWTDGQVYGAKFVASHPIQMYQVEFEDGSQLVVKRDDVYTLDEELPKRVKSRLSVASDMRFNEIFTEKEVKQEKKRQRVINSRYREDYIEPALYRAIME

Structure (SMILES) | Potency
COc1ccccc1-c1cc2nc(C)c(CCC(=O)O)c(C)n2n1 | inactive
CC(=O)c1sc(N/N=C/c2ccc(C(C)C)cc2)nc1C | inactive
CCOc1ccc(C2/C(=C(/O)c3ccc4c(c3)CC(C)O4)C(=O)C(=O)N2CCCn2ccnc2)cc1 (stereo not drawn) | inactive
Cc1ccc(CNC(=O)C2(C(F)(F)F)C/C(=C\Cc3ccccc3)CCCO2)o1 (stereo not drawn) | inactive
Brc1ccc(/C=N/N2CCN(C3c4ccccc4-c4ccccc43)CC2)s1 | inactive
Cc1ccccc1CSc1nc(-c2ccccc2)nc2c1Cc1c(CO)cnc(C)c1O2 | inactive
Cc1ccc2c(c1)C(c1ccccc1)N(C(=O)c1ccc(S(=O)(=O)N3CCOCC3)cc1)CC(=O)N2 (stereo not drawn) | 50.1 µM (active)
COc1cc(N2CCCC2)c(OC)cc1/C=C(/C#N)c1cccc(Br)c1 | 17.8 µM (active)
CCN(C(=O)Cc1nc(N)n[nH]1)C1(C(=O)Nc2ccccc2)CCCCC1 | 100 µM (active)
CN1CCN(C2(CNC(=O)COc3ccc(C(C)(C)C)cc3)CCCCC2)CC1 | inactive
Cc1cc(Cl)ccc1NC(=O)Cc1ccc(NC(=O)N2CCCCc3ccccc32)cc1 | inactive
CN(C)S(=O)(=O)c1ccc(C(=O)N(Cc2cccnc2)c2nc3c(F)cc(F)cc3s2)cc1 | inactive
CCOc1ccccc1NC(=O)Cn1c(=O)n(-c2cccc(C)c2)c(=O)c2c1c1cc(OC)ccc1n2C | inactive
O=S(=O)(NCC(c1ccccc1)N1CCc2ccccc21)c1ccccc1 (stereo not drawn) | 22.4 µM (active)
CC(C)Cn1c(-c2ccc(S(=O)(=O)N3CCOCC3)cc2)csc1=Nc1cc(Cl)ccc1Cl | inactive
O=C(Nc1ccc(Br)cc1)c1ccc(Br)c(S(=O)(=O)NCc2ccccc2)c1 | inactive
Cc1c(NC(=O)Nc2ccc(F)c(Cl)c2)c(=O)n(-c2ccccc2)n1C | inactive
Fc1cccc(-n2ncc3c2ncn2nc(-c4ccccc4Cl)nc32)c1 | inactive
CCOc1ccc(N(Cc2ccccc2)C(=O)c2nc(S(C)(=O)=O)ncc2Cl)cc1 | inactive
Cc1ccc(C(=O)CSc2nc(-c3ccccc3)nc3c2CCCC3)c(C)c1 | inactive
Cc1cccc(N2CCN(C(=O)c3cnc(N4CCCC4)nc3C)CC2)c1C | inactive

Structure (SMILES) | Potency
COc1ccccc1NC(=O)Nc1nnc(Cc2ccc(F)cc2)s1 | inactive
COc1ccc(CCNC(=O)c2nn(C)c3c2CSc2ccccc2-3)cc1OC | inactive
CC(Sc1nnc(COc2ccccc2)n1-c1ccccc1)C(=O)O (stereo not drawn) | inactive
COc1ccc(-n2c(SC)nc3sc4c(c3c2=O)CCN(C(C)=O)C4)cc1 | inactive
Oc1ccc(Cl)cc1C1C=C(c2ccc3c(c2)OCO3)NC(c2ccc(F)c(Br)c2)N1 (stereo not drawn) | inactive
O=[S+]([O-])(c1ccc(OC(F)(F)F)cc1)N1CCN([S+](=O)([O-])c2ccc3c(c2)OCCO3)CC1 | inactive
Cc1ccc(CN2C(=O)N/C(=C/c3cc(C)n(-c4ccccn4)c3C)C2=O)cc1 | inactive
Cc1cc(NS(=O)(=O)c2ccc(NC(=O)c3ccccc3C)cc2)nc(C)n1 | inactive
CC(C)(C)C1C/C(=C/c2ccco2)C(=O)/C(=C/c2ccco2)C1 (stereo not drawn) | 31.6 µM (active)
C=CC(=O)Nc1ccc(Nc2ccnc(Nc3ccc(N4CCN(C)CC4)cc3)n2)cc1 | 31.6 µM (active)
O=C1CN(C(=O)Nc2ccccc2C(F)(F)F)C(c2ccccc2)c2c(sc3c2CCCC3)N1 (stereo not drawn) | inactive
CCn1c2ccccc2c2cc(NC(=O)CNC)ccc21 | 1 µM (active)
CCOC(=O)c1c(SCC(=O)Nc2cccc(C)c2C)nc(=O)[nH]c1C | inactive
COc1cc2c(cc1OC)C(COc1ccc(F)cc1)N(C(=O)c1ccccc1F)CC2 (stereo not drawn) | inactive
COc1cc(/C=C2\SC(=S)N(Nc3ncc(C(F)(F)F)cc3Cl)C2=O)cc(OC)c1OC | 44.7 µM (active)
COc1ccc(C(=O)COC(=O)C(O)c2ccccc2)c(OC)c1 (stereo not drawn) | inactive
O=c1cc2nc(-c3ccccc3)nc(SCCOc3ccc(Cl)cc3)n2[nH]1 | 56.2 µM (active)
O=C(Nc1ccc(N2CCOCC2)cc1)c1ccc2c(c1)OCO2 | 20 µM (active)
CCOc1ccc(NC(=O)c2ncoc2-c2ccco2)cc1 | inactive
O=C(Cn1cnc2c(OCc3ccccc3)ncnc21)NCCCn1ccnc1 | inactive
O=C(O)CSc1nnc(-c2ccc3c(c2)OCO3)n1-c1ccccc1 | inactive

Structure (SMILES) | Potency
COc1ccc(NC(=O)C2CCCN(S(=O)(=O)c3cccc4nonc34)C2)cc1Cl (stereo not drawn) | inactive
O=C(Nc1cccc2cccnc12)C(F)(F)F | inactive
COc1cc(C2c3c(oc4ccccc4c3=O)C(=O)N2c2nc(C)c(C)s2)ccc1O (stereo not drawn) | inactive
O=C(COc1ccccc1)Nc1ccc(F)cc1 | inactive
Cc1cc(C)c(S(=O)(=O)N2CCOCC2)cc1C | 11.2 µM (active)
O=C(NCCCN1CCOCC1)c1ccc2c(c1)N(Cc1cccc(F)c1)C(=O)c1ccccc1S2 | inactive
O=C(OCN1C(=O)c2ccccc2C1=O)/C(=C\c1ccco1)NC(=O)c1ccccc1 | inactive
CC(C)CNc1ncnc2c1nnn2C | inactive
CCCCNC(=O)Cn1c(SCc2cccc(Cl)c2)nc2ccncc21 | inactive
COc1ccc(CCN2C(=O)N(c3cccc(OC)c3)C(=O)C2CC(=O)Nc2ccccc2)cc1 (stereo not drawn) | inactive
CC(C)OCC(O)CN1CCN(C(c2ccccc2)c2ccccc2)CC1 (stereo not drawn) | inactive
Cc1c(Cl)c([N+](=O)[O-])nn1Cc1ccc(C(=O)N/N=C\c2cc(Cl)ccc2O)o1 | inactive
CN(c1ccccc1)S(=O)(=O)c1ccc2[nH]c(=O)[nH]c2c1 | inactive
COc1ccc(CNC(=O)c2cc3c(-c4ccccc4F)nn(C)c3s2)c(OC)c1 | inactive
COc1cc(/C=C2/SC(=S)N(Cc3ccccc3)C2=O)cc(OC)c1O | 3.55 µM (active)
CC1=C(c2ccc(Cl)cc2)S(=O)(=O)N=C1N1CCN(c2cc(C)ccc2C)CC1 | inactive
O=C(Nc1ccc2c(c1)OCO2)c1cc(-c2cccc(Cl)c2)on1 | inactive
Cc1ccc2cccc(NC(=O)C(C)Oc3ccc(C)c(C)c3)c2n1 (stereo not drawn) | inactive
Cc1ccc(C)c(N2CCN(C(=O)Cn3ncn4cccc4c3=O)CC2)c1 | inactive
COc1ccccc1N1CCN(Cc2cc(OC)c3c(c2)OCO3)CC1 | inactive
CC1CCCCN1S(=O)(=O)c1ccc(F)c(C(=O)Nc2ccccc2C(F)(F)F)c1 (stereo not drawn) | inactive
